Experimental findings from PubChem BioAssay AID2284193 (EPA ToxCast) are described below.

Activity calls are given as the source filed them. Rule for the calls: active = hit-call score of the fitted dose curve at least 0.9, where 1 is the maximum; inactive = score below 0.9.

Sequence of human Tachykinin Receptor NK1 Agonism, TACR1 (gene 6869) (P25103 whole entry, looked up): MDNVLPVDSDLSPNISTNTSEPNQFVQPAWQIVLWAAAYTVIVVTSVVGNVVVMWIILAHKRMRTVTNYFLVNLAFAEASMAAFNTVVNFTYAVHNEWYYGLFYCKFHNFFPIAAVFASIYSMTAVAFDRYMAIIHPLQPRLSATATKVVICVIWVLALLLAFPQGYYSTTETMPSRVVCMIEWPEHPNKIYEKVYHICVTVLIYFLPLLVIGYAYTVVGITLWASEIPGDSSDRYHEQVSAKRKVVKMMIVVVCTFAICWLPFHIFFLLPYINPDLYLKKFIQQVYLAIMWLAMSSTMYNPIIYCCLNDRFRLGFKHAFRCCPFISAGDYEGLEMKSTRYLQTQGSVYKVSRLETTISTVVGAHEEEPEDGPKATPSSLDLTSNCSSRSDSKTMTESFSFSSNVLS

The experiment addresses human Tachykinin Receptor NK1 Agonism, TACR1 (gene 6869) (UniProt P25103). Put plainly: ERF_TW_GPCR_hTACR1: Eurofins (ERF) G Protein-Coupled Receptor (GPCR) Radioligand Binding LeadHunter Assay for human Tachykinin Receptor NK1 Agonism. The method, then:
ERF_TW_GPCR_hTACR1 is a biochemical, single-readout assay that uses extracted gene-proteins in a cell-free assay. Measurements were taken 1.5 hour after chemical dosing in a 96-well plate. See NK1 Human Tachykinin GPCR Binding (Agonist Radioligand) Assay, Panlabs.ERF_TW_GPCR_hTACR1 is an assay component calculated from the ERF_TW_GPCR_hTACR1 assay. It is designed to measure radioligand binding using a type of binding reporter as detected by scintillation counting with radiometry technology.Data from the assay component ERF_TW_GPCR_hTACR1 was analyzed at the assay endpoint, ERF_TW_GPCR_hTACR1, in the positive analysis fitting direction relative to DMSO as the negative control and baseline of activity. Using a type of binding reporter, gain-of-signal activity can be used to understand changes in radioligand binding as they relate to gene TACR1. To generalize the intended target to other relatable targets, this assay endpoint is annotated to the gpcr intended target family, where the subfamily is tachykinin.
Human recombinant neurokinin NK1 receptors expressed in CHO cells are used in modified Tris-HCL buffer pH 7.4. A 36 ug aliquot is incubated with 0.8 nM [3H]Substance P for 90 minutes at 4C. Non-specific binding is estimated in the presence of 10 uM L-703,606. Receptors are filtered and washed, the filters are then counted to determine [3H]Substance P specifically bound. […]
As for `CCCCC[C@H](O)CC(=O)CCc1ccc(O)c(OC)c1`, the compound was classed as inactive.
`COc1cc(CCC(=O)CC(=O)CCc2ccc(O)c(OC)c2)ccc1O`: the AC50 was 5 µM (active).

What is called AC50 is the concentration giving half of the maximal activity seen.
